How the values were obtained:
Assay type in all cases: functional
[1] = molecular target: Solute carrier family 2, facilitated glucose transporter member 1 (Homo sapiens) (UniProt P11166); assay: ST_JUDE_LEISH: Cytotoxicity at 2uM final concentration against transgenic Leishmania Mexicana promastigotes LmGLUT1 that are glucose transport deficient and complemented with the human glucose transporter GLUT1. Activity is measured by DNA content using SYBR green in vitro
[2] = molecular target: Hexose transporter 1 (Plasmodium falciparum) (UniProt O97467); assay: ST_JUDE_LEISH: Cytotoxicity at 2uM final concentration against transgenic Leishmania Mexicana promastigotes LmPfHT that are glucose transport deficient and complemented with the Plasmodium falciparum hexose transporter. Activity is measured by DNA content using SYBR green in vitro
[3] = molecular target: Glucose transporter (Leishmania mexicana) (UniProt O61059); assay: ST_JUDE_LEISH: Cytotoxicity at 2uM final concentration against transgenic Leishmania Mexicana promastigotes LmGT2 that are glucose transport deficient and complemented with the L. Mexicana glucose transporter 2. Activity is measured by DNA content using SYBR green in vitro

Solute carrier family 2, facilitated glucose transporter member 1 (Homo sapiens), sequence (P11166 whole entry): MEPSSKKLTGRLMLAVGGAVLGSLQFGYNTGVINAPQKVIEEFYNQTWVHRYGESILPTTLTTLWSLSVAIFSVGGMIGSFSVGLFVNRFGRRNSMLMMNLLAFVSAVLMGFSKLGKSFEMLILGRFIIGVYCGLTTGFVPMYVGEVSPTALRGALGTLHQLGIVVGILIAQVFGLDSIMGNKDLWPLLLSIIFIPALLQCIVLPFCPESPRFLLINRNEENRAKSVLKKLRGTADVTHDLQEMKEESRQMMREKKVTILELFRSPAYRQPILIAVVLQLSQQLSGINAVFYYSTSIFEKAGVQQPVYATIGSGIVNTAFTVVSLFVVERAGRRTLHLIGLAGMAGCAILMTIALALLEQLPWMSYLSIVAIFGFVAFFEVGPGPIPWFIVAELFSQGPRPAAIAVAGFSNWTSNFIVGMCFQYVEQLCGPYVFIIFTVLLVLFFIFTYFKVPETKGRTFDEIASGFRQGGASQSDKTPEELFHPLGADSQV

| SMILES | inhibition [1] | inhibition [2] | inhibition [3] |
| --- | --- | --- | --- |
| c1cncc(CCNCc2cccc(-c3csc(-c4nc5ccccc5[nH]4)c3)c2)c1 | 4.04% | 4.06% | 2.64% |
| Cn1cnc2c(SCc3ccccc3OCc3ccccc3)ncnc21 | 6.91% | 5.44% | 4.68% |
| COc1ccc2nc3cc(Cl)ccc3c(Nc3ccc(C(=O)O)cc3)c2c1 | 5.95% | -1.31% | 0.06% |
| Cc1[nH]c(C)c(-c2ccc(C#Cc3ccc(F)cc3F)cc2)c(=O)c1Br | -0.29% | 1.21% | 0.22% |
| Oc1cc(NCCCNC2CCc3c(Cl)cc(Cl)cc32)nc2ccccc12 (centres undefined) | 0.63% | 0.11% | 3.08% |
| O=[N+]([O-])c1ccc(N2CCCN(C(=S)Nc3ccc(F)cc3Br)CC2)nc1 | 1.6% | -0.77% | 1.29% |
| O=C(Nc1cccc(-c2ccc(-c3nc4ccccc4[nH]3)cc2)c1)c1cnn2cccnc12 | -0.77% | -0.45% | -0.33% |
| O=C(c1ccc(O)c(-c2cc(Cl)cc(Cl)c2)c1)N1CCCC1 | 1.89% | 0.9% | -0.96% |
| COc1ccc2c(c1)ncn2-c1cc(OCc2ccncc2Br)c(C(N)=O)s1 | 1.09% | 1.34% | 2.35% |
| CN(C)c1ccc(-c2ccc(C(=O)NC3CCN(Cc4ccccc4F)CC3)s2)cc1 | 6.98% | 0.05% | 1.85% |
| COc1ccc(NC(=O)Nc2ccc(Nc3nc(C)cc(N(C)C)n3)cc2)cc1 | 2.57% | 3.61% | 4.41% |
| CC(C)c1ccc(NC(=O)c2ccc(C(=O)NCC3CCN(CC4CCCCC4)CC3)cc2)cc1 | 3.12% | 1.53% | 1.95% |
| COc1cc(C(=O)NCCCN2CCN(c3cccc(Cl)c3)CC2)ccc1-c1cc2cc(Cl)c(Cl)cc2[nH]1 | 4.57% | 4.17% | 3.53% |

From ChEMBL document CHEMBL3433997, “St. Jude Leishmania screening dataset” (2016)
